According to PubChem BioAssay (NCATS):
Inconclusive results are not listed. Unmarked numbers belong to inactive results. Calls of active or inactive are those of the source. The call rests on the fitted dose curve; in most records, active means well fitted inhibition curve with a large enough effect; inconclusive means small, poorly fitted or top-dose-only effect; inactive means flat fitted curve, though single readings scatter.

target: Luciferin 4-monooxygenase (Photinus pyralis) (UniProt P08659); assay: Biochemical firefly luciferase enzyme assay for NPC (AID 624030); further: nearly all actives have a fitted effect of over 70% in size;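 on activity change, negative = inhibition: 0% = DMSO and -100% = full luciferase inhibition by PTC124 control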; settings: purified P. pyralis luciferase, luminescence, 5 min; series mostly up to 58.6 µM; activity change, negative = inhibition: at the top concentration
Sequence (P08659 whole entry, looked up): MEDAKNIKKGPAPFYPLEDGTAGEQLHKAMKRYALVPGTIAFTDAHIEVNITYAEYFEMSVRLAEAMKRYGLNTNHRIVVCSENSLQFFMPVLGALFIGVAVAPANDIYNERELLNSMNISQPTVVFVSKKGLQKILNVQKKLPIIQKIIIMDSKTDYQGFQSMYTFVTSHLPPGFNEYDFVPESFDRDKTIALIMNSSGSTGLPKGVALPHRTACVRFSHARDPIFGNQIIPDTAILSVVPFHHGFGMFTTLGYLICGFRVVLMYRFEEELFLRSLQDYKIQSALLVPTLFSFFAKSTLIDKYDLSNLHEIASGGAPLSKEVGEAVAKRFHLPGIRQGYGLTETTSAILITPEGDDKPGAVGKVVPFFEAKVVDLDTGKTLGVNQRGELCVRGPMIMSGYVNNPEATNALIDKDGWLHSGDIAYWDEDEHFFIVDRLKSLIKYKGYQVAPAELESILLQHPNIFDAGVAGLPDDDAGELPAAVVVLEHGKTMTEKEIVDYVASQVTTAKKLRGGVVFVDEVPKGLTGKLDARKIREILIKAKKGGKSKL
Text: Charcot-Marie-Tooth-Association [CMTA] National Center for Advancing Translational Sciences [NCATS] Charcot-Marie-Tooth (CMT) disease was first characterized by Jean-Martin Charcot and Pierre Marie in France and, independently, by Howard Henry Tooth in England in 1886. CMT is one of the most common inherited neurological diseases, affecting approximately 1 in 2,500 Americans. […] The most prevalent type of CMT is known as CMT1A and caused by a duplication of the PMP22 gene which leads to over-expression of this protein. PMP22 is a glycosylated intrinsic membrane protein accounting for 2-5% of the myelin protein content, and its over-expression results in demyelination and subsequently axonal loss. A pair of cellular transcription-based assays was developed in the S16 rat Schwann cell lines (Hai, M., et al., 2002) stably transfected with orthogonal reporters - firefly luciferase (Fluc) and beta-lactamase (beta-Lac) - whose expression is driven by an intronic regulatory element of the PMP22 gene (Jones, E.A., et al., 2011) to recapitulate endogenous expression of PMP22. A comprehensive library of approved drugs, the NCGC Pharmaceutical Collection (Huang, R., et al., 2011), was screened in the cross-validating platform of the orthogonal reporter assays to identify drug modulators inhibitory towards PMP22 expression. A set of counter-screens was devised to address non-specific activity of the library. An ATP-dependent CellTiter-Glo assay (developed by Promega Corp) was utilized to control cell viability. In addition, biochemical Fluc enzyme assay was performed to assess direct inhibition of the Fluc enzymatic activity. References Hai, M., Muja, N., DeVries, G.H., Quarles, R.H. and Patel, P.I. Comparative analysis of Schwann cell lines as model systems for myelin gene transcription studies. J Neurosci Res, 2002. 69(4): pp 497-508 Huang, R., Southall, N., Wang, Y., Yasgar A., Shinn P., Jadhav, A. , Nguyen, D.-T. and Austin, C.P., The NCGC pharmaceutical collection: a comprehensive resource of clinically approved drugs enabling repurposing and chemical genomics. Sci Transl Med, 2011. 3(80): p. 80ps16.
Compounds were transferred to the plates in 23nl, and one microliter/well luciferase enzyme-buffer solution (10 nM P. pyralis luciferase and 50 mM Tris Acetate final concentrations) was dispensed yielding a final reaction volume of […]. Luciferase luminescence was measured by a ViewLux plate reader within 5 minutes of enzyme-buffer addition. The % activity was determined by normalizing to the average readings of PTC124 (a positive control) relative to DMSO (0% Activity). The concentration-effect curves were then classified based on curve quality (r2), response magnitude and degree of measured activity.
Potency means the concentration at half of the fitted maximal effect.

| Compound | activity change, negative = inhibition | Potency |
| --- | --- | --- |
| O=c1[nH]c(=O)c2ccccc2o1 | -1.16% |  |
| Cc1cc(OI)c(C(C)C)cc1-c1cc(C(C)C)c(OI)cc1C | 11.6% |  |
| Cc1cc(=O)[nH]c(=S)[nH]1 | -1.08% |  |
| N[C@@H](Cc1ccc(O)cc1)C(=O)O | 0.589% |  |
| CN1CCN(C(=O)C2CCCCC2)CC1 | 2.45% |  |
| O=C(NCCCN1CCOCC1)c1ccc(Cl)cc1 | -5.24% |  |
| O=C1CC[C@@H](C(=O)O)N1 | 1.14% |  |
| OCC(O)CS (stereo not given) | -4.55% |  |
| NS(=O)(=O)c1cc2c(cc1C(F)(F)F)NCNS2(=O)=O | 1.23% [at 24.9 µM] |  |
| Cc1cccc(C)c1NC(=O)CC12CCCN1CCC2 | 1.04% |  |
| COC(=O)c1cccnc1 | 11% |  |
| CC(C)CCOC(=O)c1ccc(N(C)C)cc1 |  | 6.42 µM (active) |
| CCN(CC)CC1CCCCN1CC(=O)N1c2ccccc2C(=O)Nc2cccnc21 (stereo not given) | -0.405% |  |
| Cc1cccc(C(=O)O)c1O | -1.22% |  |
| O=c1[nH]cnc2nc[nH]c12 | 1.28% |  |
| CN(C/C=C/C#CC(C)(C)C)Cc1cccc2ccccc12 | 3.81% |  |
| O=C(CN1CCNCC1)NC1CCCCC1 | -4.63% |  |
| CC(=O)N[C@@H](Cc1ccc(O)cc1)C(=O)O | 1.51% |  |
| CCN(CC)C(=O)c1cccc(C)c1 | 1.69% |  |
| C=CCSCC1Nc2cc(Cl)c(S(N)(=O)=O)cc2S(=O)(=O)N1 (stereo not given) | -1.49% |  |

| Compound | activity change, negative = inhibition | Potency |
| --- | --- | --- |
| CC(=O)NS(=O)(=O)c1ccc(N)cc1 | 2.75% |  |
| O=C(O)COC(=O)Cc1ccccc1Nc1c(Cl)cccc1Cl | -9.51% [at 24.9 µM] |  |
| CN/C(=C\[N+](=O)[O-])NCCSCc1csc(CN(C)C)n1 | -1.07% [at 24.9 µM] |  |
| NCc1ccc(S(N)(=O)=O)cc1 | -0.571% [at 24.9 µM] |  |
| CCCCCCCCCCC(CO)CCCCCCCC (stereo not given) | 3.32% |  |
| CCc1nnc(NS(=O)(=O)c2ccc(N)cc2)s1 | -0.124% |  |
| CC[N+](CC)(CC(=O)Nc1c(C)cccc1C)Cc1ccccc1 | -0.35% |  |
| O=C(c1ccccc1)C(O)c1ccccc1 (stereo not given) | -0.737% |  |
| Nc1ncnc(Nc2ccccc2)n1 | -14.6% |  |
| COc1ccccc1OC(=O)Oc1ccccc1OC | -6.57% |  |
| NS(=O)(=O)c1ccc(C(=O)O)cc1 | 0.507% |  |
| CC1CC(OC(=O)c2ccccc2O)CC(C)(C)C1 (stereo not given) | -3.85% |  |
| O=C(CCBr)N1CCN(C(=O)CCBr)CC1 | 0.181% |  |
| O=C(O)c1ccc[n+]([O-])c1 | -0.155% |  |
| CCCCCC(N)=O | 2.28% |  |
| NC(=O)NS(=O)(=O)c1ccc(N)cc1 | -4.79% |  |
| NC(=O)c1ccc([N+](=O)[O-])cc1Cl | 1.68% |  |
| FC(F)(F)C(Cl)Br (stereo not given) | 0.432% |  |
| CC1CCc2cc(F)cc3c(=O)c(C(=O)O)cn1c23 (stereo not given) | 3.38% |  |
| Cc1ccc(S(=O)(=O)NC(=O)NC2CCCCC2)cc1 | 2.04% |  |
